Screening data from PubChem BioAssay.
CYP2C19 inhib: blocks human cytochrome P450 2C19; P33261; CYP2C19 Supersomes, luciferin-H EGE luminescence, 30 min; inhibition, % at 5 µM; 21% of 96,000 active; AID 778;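 active means CYP2C19 inhibition above a set limit at 5 µM in the primary screen, cut at about 50% in these data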;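 further: plate controls were negative control wells for no effect and 2.5 mM tranylcypromine positive control for full effect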
Target sequence (P33261 whole entry, looked up): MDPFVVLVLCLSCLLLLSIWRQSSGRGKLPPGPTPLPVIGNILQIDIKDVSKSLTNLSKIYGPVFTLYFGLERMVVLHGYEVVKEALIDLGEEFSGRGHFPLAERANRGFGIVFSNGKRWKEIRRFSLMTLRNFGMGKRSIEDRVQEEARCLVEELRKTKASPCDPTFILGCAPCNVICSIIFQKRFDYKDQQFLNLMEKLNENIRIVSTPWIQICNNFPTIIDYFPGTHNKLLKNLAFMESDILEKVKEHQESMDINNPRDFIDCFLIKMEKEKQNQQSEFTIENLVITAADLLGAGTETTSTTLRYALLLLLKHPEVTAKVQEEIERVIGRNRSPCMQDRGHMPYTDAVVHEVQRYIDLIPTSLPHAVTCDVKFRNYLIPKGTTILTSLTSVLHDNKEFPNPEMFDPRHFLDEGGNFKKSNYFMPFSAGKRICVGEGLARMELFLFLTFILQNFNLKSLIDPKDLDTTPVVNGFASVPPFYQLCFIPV
PostGolgi yeast: growth inhibition of a yeast mutant, post-Golgi transport screen; 0.9% of 98,000 active; inhibition, % at 10 µM; post-Golgi transport phenotypic cell assay; AID 739;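 further: yeast cells grown in 1536-well plates; yeast grown about 18 h at 30C before absorbance read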
CYP2C9 act: increases human cytochrome P450 2C9 activity; P11712; recombinant CYP2C9, luciferin-H conversion, luminescence; active compounds read high; factor 1 = untreated enzyme, 0 = blocked; activation factor at 5 µM; 1.4% of 96,000 active;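 active means activation factor of 2 or more for CYP2C9 at a 5 µM dose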;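 further: 0 = sulfaphenazole-blocked wells and 1 = vehicle-only wells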
PostGolgi ctrl: inhibits growth of the yeast control strain; efflux-deficient yeast background strain, growth absorbance A615, 16 h; inhibition, % at 10 µM; 5% of 98,000 active; AID 738
CYP2C19 act: cytochrome P450 2C19 (human) activation. 96,000 tested, under 10 active. P33261. AID 1025. recombinant CYP2C19, luciferin-H EGE luminescence; active compounds read high; 0 = fully inhibited enzyme, 1 = untreated enzyme. activation factor at 5 µM;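 active means activation factor of at least 2 at 5 µM in the primary screen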;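 further: 0 = wells with 2.5 mM tranylcypromine and 1 = vehicle-only wells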
CYP2C9 inh: inhibitors of human CYP2C9 | P11712 | CYP2C9 Supersomes, luciferin-H conversion, luminescence | inhibition, % at 5 µM | 20% of 96,000 active | AID 777;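 active means blocking of liver enzyme CYP2C9 beyond about 50% at 5 µM, limit read from the data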
Active calls of the source: *; . = not tested or not shown. Shown are actives, neighbours in structure and some others; about 32% of the full set was active somewhere. Unless noted, no stated cut-off is given here; in the data, active means inhibition above about 30%; inactive means the rest.

SMILES	CYP2C19 inhib	PostGolgi yeast	CYP2C9 act	PostGolgi ctrl	CYP2C19 act	CYP2C9 inh
CCOCCCNC(=O)N[C@@H](C)C(=O)OC	-2	-4	1	1	1	-1
CCOc1ccccc1Nc1nnc(SCC(=O)N2CCCC2)s1	4	10	2.3*	4	1	-130
CC(NC(=O)C12CC3CC(C1)CC(n1cncn1)(C3)C2)C12CC3CC(CC(C3)C1)C2 (stereo not given)	68*	-2	0.3	0	0.3	72*
CCOc1ccc2nc(NC3=NC(C)(C)C=C(C)N3)nc(C)c2c1	49	-3	0.3	2	0.5	72*
COCCn1c(C)c(C(=O)O)sc1=S	-8	-7	1.2	9	1.1	-16
COc1ccccc1S(=O)(=O)Cc1ccc(C(=O)N2CCN(c3ccc(C)cc3)C(C)C2)o1 (stereo not given)	55*	3	0.1	10	0.4	91*
CC(C)CCn1c(=O)c2ccccc2n2c(COC(=O)c3ccc(S(=O)(=O)N(C)C)cc3)nnc12	4	.	1	.	1	1
COc1ccc(Cl)cc1S(=O)(=O)N1CCCC1	43	-4	2*	4	0.6	-97
O=C(NC1CC2CCCC(C1)N2C(=O)NC1CCCCC1)c1ccccc1 (stereo not given)	2	0	1	-1	1	0
Cn1c(=O)cc(SCC(=O)NCC2CCCO2)c2ccccc21 (stereo not given)	-19	2	2.1*	-4	1.2	-115
CSc1nnc(Cn2c(=O)sc3ccccc32)n1-c1ccccc1	53*	-8	0.6	-1	0.5	35
O=C(OCc1ccccn1)c1ccc(COc2ccccc2Cl)o1	61*	-8	0.7	13	0.4	26
N#CC1=C(N)N(c2ccccc2)C(=O)C1	-12	3	1.6	19	1.1	-62
COC(=O)c1noc(-c2ccc(C)cc2)n1	-5	-3	1.1	0	1.1	-11
Cc1ccc(CN2CCN(CC(=O)NC(C)c3ccc4c(c3)OCCO4)C2=O)cc1 (stereo not given)	40	-8	0.7	13	0.6	33
Cc1ccccc1Sc1c(C#N)c(-c2ccccc2)nn1C	18	-7	0.7	8	0.8	27
Cc1ccc(S(=O)(=O)c2c(N)n(CCC(C)C)c3nc4ccccc4nc23)cc1	43	1	0.5	14	0.6	48
Clc1ccc(CN2CCCCCCC2)cc1Cl	85*	10	1.1	-6	0.2	-6
CCOC(=O)c1ccc2c(c1)nc(SCC(=O)N1CCCCC1)n2CC	78*	5	0.1	19	0.2	88*
COC(=O)c1c(C)[nH]c(C)c1-c1ccccc1Cl	61*	0	0.5	6	0.4	47
CCC(C)NS(=O)(=O)c1ccc(OCC(=O)NCc2ccco2)cc1 (stereo not given)	5	7	0.7	-7	1	25
Cc1c(C(=O)Nc2ccccc2)sc2nc(-c3ccccc3)cn12	70*	-3	0.2	19	0.3	76*
O=C(CSCc1c(Cl)cccc1Cl)NCc1cccnc1	54*	-4	0.8	17	0.5	16
CCOC(=O)c1c(C)c(C(=O)Nc2ccc3c(c2)OCO3)c(C)n1C	28	6	1.2	2	0.7	-16
CCN(CC)S(=O)(=O)c1ccc(NC2c3ccccc3C(=O)N2Cc2ccco2)cc1 (stereo not given)	41	-2	0.1	10	0.6	92*
SMILES	CYP2C19 inhib	PostGolgi yeast	CYP2C9 act	PostGolgi ctrl	CYP2C19 act	CYP2C9 inh
CCOc1ccc(-n2c(COc3ccc(C)cc3)nnc2SCC(N)=O)cc1	91*	2	0.6	-1	0.1	38
CCNc1nc(-c2ccc(Cl)cc2)cs1	35	-5	1	14	0.7	0
Cc1occc1C(=O)Nc1sc2c(c1C(N)=O)CCCCC2	11	0	0.8	31*	0.9	21
CCOc1ccc(N(C(C)C(=O)NCc2ccco2)S(C)(=O)=O)cc1 (stereo not given)	78*	5	0.5	0	0.2	54*
COCCNc1nc2ccccc2nc1NS(=O)(=O)c1ccc(C)cc1C	24	5	0	10	0.8	98*
c1ccc(CNc2nc3ccccc3[nH]2)cc1	48	7	1	-7	0.5	2
CC1CCC(C(=O)NC(C(=O)NCCN2CCC(C)CC2)C(C)C)CC1 (stereo not given)	-7	-3	1	16	1.1	2
C/C(Cl)=C/Cn1c(N2CCCC2)nc2c1c(=O)n(C)c(=O)n2C	18	21	0.8	0	0.8	15
O=C(Cn1c(C(F)(F)F)nc2ccccc21)c1ccccc1	53*	-6	0.6	9	0.5	39
C/C(=N\NS(=O)(=O)c1ccc(C)c([N+](=O)[O-])c1)c1cc2ccccc2o1	-4	-4	0.6	6	1	37
CCN(CC)S(=O)(=O)c1cccc(-c2nnc(SCC(=O)c3ccc(Cl)s3)n2C)c1	71*	-2	0.1	5	0.3	89*
O=P(OC1CCCCC1)(OC1CCCCC1)C(O)c1ccccc1 (stereo not given)	65*	9	0.4	11	0.4	55*
FC(F)(F)c1cc(-c2ccccc2)nc(NCc2cccnc2)n1	93*	-6	0.3	34*	0.1	73*
CN(C)C(=O)c1c2c(nc3ccccc13)-c1ccccc1CC2	11	-12	0.8	1	0.9	23
O=S(=O)(c1ccc(Br)s1)N1CCC(Cc2ccccc2)CC1	12	-12	0.4	0	0.9	56*
Cc1ccc(NC(=O)CS(=O)CC(=O)NCC2OCCc3ccccc32)c(C)c1 (stereo not given)	31	0	0.9	-5	0.7	12
Cn1c(NCCN2CCCCC2)cc(=O)n(C)c1=O	-14	1	1.1	17	1.1	-6
CCOC(=O)c1nnn(-c2nonc2N)c1-c1cccc2ccccc12	98*	-1	0.2	14	0	84*
CCn1c(SCC(=O)Nc2nonc2C)nnc1-c1ccco1	86*	2	0.7	3	0.1	32
Cc1cc(C(=O)NC(C)c2ccncc2)no1 (stereo not given)	29	4	0.6	11	0.7	44
CC(=C/c1ccccc1)/C=N/n1c(-c2ccco2)n[nH]c1=S	17	9	0.7	33*	0.8	26
Cc1snc(S(=O)(=O)/C(C#N)=N/Nc2ccc(C(F)(F)F)cc2)c1C#N	17	-6	0.1	-2	0.8	94*
CCNc1nc(SC(C)C(=O)OC)nc(N2CCOCC2)n1 (stereo not given)	27	14	0.7	10	0.7	34
